# Measured values from the supplement of paper PMC8728848.
# Only a selection was taken, and the strongest signals are over-represented in it overall.
# B1: OVGAL11 (Ovis aries), AAF64320 (protein)
# chain: MDSLPNPYLQSVSLTVCYMVKIKANLLSAFGKNPELQVDFGTGTGQGGNIPFRFWYCDGMVVMNTFTDGSWQKEEKVLTDAFVPGQPFELQFLVLEKEYQVFVKNKPICQFAHRLPLQSVKMLDVRGDIVLTSVDTL
# Tests used:
# Test in all cases: glycan array binding signal (z-score within array); higher = stronger binding
# Conditions in all cases: glycan notation: IUPAC condensed, linker removed
# [1] = target: Fuc(a1-2)Gal(b1-3)GalNAc(b1-3)Gal
# Summary of the method: (§1)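 Arrays were curated from the Consortium for Functional Glycomics database, 3228 in total, and kept only where the protein sequence was available. Binding is expressed as a within-array Z-score. This score was averaged across arrays of the same protein sequence at different concentrations or buffers and across linkers, and negative values can be read as non-binding.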
# [2] = target: Fuc(a1-2)Gal(b1-3)GalNAc(b1-4)[Neu5Ac(a2-3)]Gal(b1-4)Glc
# Summary of the method: as §1
# Fuc(a1-2)Gal(b1-3)GlcNAc = target: Fuc(a1-2)Gal(b1-3)GlcNAc
# Summary of the method: as §1
# Fuc(a1-2)Gal(b1-4)Glc = target: Fuc(a1-2)Gal(b1-4)Glc
# Summary of the method: as §1
# [3] = target: Fuc(a1-2)[Gal(a1-3)]Gal(b1-4)GlcNAc
# Summary of the method: as §1
# [4] = target: Fuc(a1-2)[GalNAc(a1-3)]Gal(b1-4)Glc
# Summary of the method: as §1
# [5] = target: Fuc(a1-2)[GalNAc(a1-3)]Gal(b1-4)GlcNAc(b1-3)Gal(b1-4)GlcNAc(b1-3)Gal(b1-4)GlcNAc
# Summary of the method: as §1
# Fuc(a1-3)GlcNAc = target: Fuc(a1-3)GlcNAc
# Summary of the method: as §1
# [6] = target: Fuc(a1-3)[Gal(b1-4)]GlcNAc(b1-3)GalNAc
# Summary of the method: as §1
# Gal(a1-3)Gal(b1-3)Glc = target: Gal(a1-3)Gal(b1-3)Glc
# Summary of the method: as §1
# [7] = target: Gal(a1-3)Gal(b1-3)GlcNAc(b1-2)Man(a1-3)[Gal(a1-3)Gal(b1-3)GlcNAc(b1-2)Man(a1-6)]Man(b1-4)GlcNAc(b1-4)GlcNAc
# Summary of the method: as §1
# [8] = target: Gal(a1-3)Gal(b1-3)GlcNAc(b1-6)GalNAc
# Summary of the method: as §1
# Gal(a1-4)Gal(b1-4)Glc = target: Gal(a1-4)Gal(b1-4)Glc
# Summary of the method: as §1
# Gal(b1-3)Gal(b1-4)GlcNAc = target: Gal(b1-3)Gal(b1-4)GlcNAc
# Summary of the method: as §1
# [9] = target: Gal(b1-3)GalNAc(b1-4)[Neu5Ac(a2-3)]Gal(b1-4)Glc
# Summary of the method: as §1
# [10] = target: Gal(b1-3)GlcNAc(a1-6)Gal(b1-4)GlcNAc
# Summary of the method: as §1
# Gal(b1-3)GlcNAc(b1-2)Man = target: Gal(b1-3)GlcNAc(b1-2)Man
# Summary of the method: as §1
# [11] = target: Gal(b1-3)GlcNAc(b1-3)Gal(b1-4)GlcNAc(b1-6)[Gal(b1-3)GlcNAc(b1-3)]Gal(b1-4)Glc
# Summary of the method: as §1
# [12] = target: Gal(b1-3)[Fuc(a1-4)]GlcNAc(b1-3)Gal(b1-3)[Fuc(a1-4)]GlcNAc
# Summary of the method: as §1
# [13] = target: Gal(b1-4)GlcNAc(b1-2)Man(a1-3)[Gal(b1-4)GlcNAc(b1-2)Man(a1-6)][Gal(b1-4)GlcNAc(b1-4)]Man(b1-4)GlcNAc(b1-4)[Fuc(a1-6)]GlcNAc
# Summary of the method: as §1
# [14] = target: Gal(b1-4)GlcNAc(b1-2)Man(a1-3)[Man(a1-6)]Man(b1-4)GlcNAc(b1-4)GlcNAc
# Summary of the method: as §1
# [15] = target: Gal(b1-4)GlcNAc(b1-2)Man(a1-6)[GlcNAc(b1-2)Man(a1-3)]Man(b1-4)GlcNAc(b1-4)GlcNAc
# Summary of the method: as §1
# [16] = target: Gal(b1-4)GlcNAc(b1-2)[Gal(b1-4)GlcNAc(b1-6)]Man(a1-6)[GlcNAc(b1-4)][Gal(b1-4)GlcNAc(b1-2)Man(a1-3)]Man(b1-4)GlcNAc(b1-4)GlcNAc
# Summary of the method: as §1
# [17] = target: Gal(b1-4)GlcNAc(b1-3)[Gal(b1-4)GlcNAc(b1-6)]GalNAc
# Summary of the method: as §1
# Gal3S(b1-4)Glc = target: Gal3S(b1-4)Glc
# Summary of the method: as §1
# Gal3S6S(b1-4)GlcNAc = target: Gal3S6S(b1-4)GlcNAc
# Summary of the method: as §1
# Gal3S6S(b1-4)GlcNAc6S = target: Gal3S6S(b1-4)GlcNAc6S
# Summary of the method: as §1
# Glc(a1-6)Glc(a1-6)Glc = target: Glc(a1-6)Glc(a1-6)Glc
# Summary of the method: as §1
# Glc(b1-6)Glc = target: Glc(b1-6)Glc
# Summary of the method: as §1
# [18] = target: GlcNAc(a1-4)Gal(b1-3)GlcNAc
# Summary of the method: as §1
# [19] = target: GlcNAc(a1-4)Gal(b1-4)GlcNAc(b1-3)Gal(b1-4)GlcNAc
# Summary of the method: as §1
# [20] = target: GlcNAc(b1-3)Gal(b1-4)GlcNAc(b1-6)[GlcNAc(b1-3)]Gal(b1-4)GlcNAc
# Summary of the method: as §1
# [21] = target: GlcNAc(b1-3)[GlcNAc(b1-6)]GalNAc
# Summary of the method: as §1
# [22] = target: GlcNAc(b1-4)GlcNAc(b1-4)GlcNAc(b1-4)GlcNAc(b1-4)GlcNAc
# Summary of the method: as §1
# [23] = target: Man(a1-2)Man(a1-2)Man(a1-3)Man
# Summary of the method: as §1
# MurNAc(b1-4)GlcNAc = target: MurNAc(b1-4)GlcNAc
# Summary of the method: as §1
# [24] = target: Neu5Ac(a2-3)Gal(b1-3)GalNAc(b1-4)[Neu5Ac(a2-8)Neu5Ac(a2-3)]Gal(b1-4)Glc
# Summary of the method: as §1
# [25] = target: Neu5Ac(a2-3)Gal(b1-4)GlcNAc(b1-3)Gal(b1-4)GlcNAc(b1-3)[Neu5Ac(a2-3)Gal(b1-4)GlcNAc(b1-3)Gal(b1-4)GlcNAc(b1-6)]GalNAc
# Summary of the method: as §1
# [26] = target: Neu5Ac(a2-3)Gal(b1-4)GlcNAc(b1-3)[Neu5Ac(a2-3)Gal(b1-4)GlcNAc(b1-6)]GalNAc
# Summary of the method: as §1
# [27] = target: Neu5Ac(a2-3)Gal6S(b1-4)[Fuc(a1-3)]GlcNAc
# Summary of the method: as §1
# [28] = target: Neu5Ac(a2-6)Gal(b1-4)GlcNAc(b1-2)Man(a1-3)[Neu5Ac(a2-3)Gal(b1-4)GlcNAc(b1-2)Man(a1-6)]Man(b1-4)GlcNAc(b1-4)GlcNAc
# Summary of the method: as §1
# [29] = target: Neu5Ac(a2-6)Gal(b1-4)GlcNAc(b1-2)Man(a1-3)[Neu5Ac(a2-6)Gal(b1-4)GlcNAc(b1-2)Man(a1-6)]Man(b1-4)GlcNAc(b1-4)GlcNAc
# Summary of the method: as §1
# [30] = target: Neu5Ac(a2-6)Gal(b1-4)GlcNAc(b1-3)Gal(b1-4)GlcNAc(b1-3)GalNAc
# Summary of the method: as §1
# [31] = target: Neu5Ac(a2-6)Gal(b1-4)GlcNAc(b1-3)GalNAc
# Summary of the method: as §1
# [32] = target: Neu5Ac(a2-8)Neu5Ac(a2-3)Gal(b1-3)GalNAc(b1-4)[Neu5Ac(a2-3)]Gal(b1-4)Glc
# Summary of the method: as §1
# [33] = target: Neu5Ac(a2-8)Neu5Ac(a2-3)[Gal(b1-3)GalNAc(b1-4)]Gal(b1-4)Glc
# Summary of the method: as §1
# [34] = target: Neu5Ac(a2-8)Neu5Ac(a2-8)Neu5Ac(a2-3)[Gal(b1-3)GalNAc(b1-4)]Gal(b1-4)Glc
# Summary of the method: as §1
# [35] = target: Neu5Ac(a2-8)Neu5Gc(a2-3)Gal(b1-4)GlcNAc
# Summary of the method: as §1
# Neu5Gc(a2-3)Gal(b1-4)Glc = target: Neu5Gc(a2-3)Gal(b1-4)Glc
# Summary of the method: as §1
# [36] = target: Neu5Gc(a2-3)Gal(b1-4)[Fuc(a1-4)]GlcNAc
# Summary of the method: as §1
binder,measurement,setting,value
B1,glycan array binding signal (z-score),[1],1.72
same,glycan array binding signal (z-score),[2],6.31
same,glycan array binding signal (z-score),Fuc(a1-2)Gal(b1-3)GlcNAc,-0.096
same,glycan array binding signal (z-score),Fuc(a1-2)Gal(b1-4)Glc,-0.057
same,glycan array binding signal (z-score),[3],0.2
same,glycan array binding signal (z-score),[4],0.204
same,glycan array binding signal (z-score),[5],-0.076
same,glycan array binding signal (z-score),Fuc(a1-3)GlcNAc,4.51
same,glycan array binding signal (z-score),[6],-0.106
same,glycan array binding signal (z-score),Gal(a1-3)Gal(b1-3)Glc,-0.398
same,glycan array binding signal (z-score),[7],-0.081
same,glycan array binding signal (z-score),[8],-0.082
same,glycan array binding signal (z-score),Gal(a1-4)Gal(b1-4)Glc,-0.104
same,glycan array binding signal (z-score),Gal(b1-3)Gal(b1-4)GlcNAc,-0.063
same,glycan array binding signal (z-score),[9],1.62
same,glycan array binding signal (z-score),[10],-0.11
same,glycan array binding signal (z-score),Gal(b1-3)GlcNAc(b1-2)Man,-0.023
same,glycan array binding signal (z-score),[11],-0.113
same,glycan array binding signal (z-score),[12],-0.101
same,glycan array binding signal (z-score),[13],-0.011
same,glycan array binding signal (z-score),[14],-0.086
same,glycan array binding signal (z-score),[15],-0.094
same,glycan array binding signal (z-score),[16],-0.095
same,glycan array binding signal (z-score),[17],0.686
same,glycan array binding signal (z-score),Gal3S(b1-4)Glc,0.199
same,glycan array binding signal (z-score),Gal3S6S(b1-4)GlcNAc,-0.175
same,glycan array binding signal (z-score),Gal3S6S(b1-4)GlcNAc6S,0.724
same,glycan array binding signal (z-score),Glc(a1-6)Glc(a1-6)Glc,-0.089
same,glycan array binding signal (z-score),Glc(b1-6)Glc,0.568
same,glycan array binding signal (z-score),[18],-0.114
same,glycan array binding signal (z-score),[19],-0.089
same,glycan array binding signal (z-score),[20],-0.102
same,glycan array binding signal (z-score),[21],-0.084
same,glycan array binding signal (z-score),[22],-0.316
same,glycan array binding signal (z-score),[23],4.38
same,glycan array binding signal (z-score),MurNAc(b1-4)GlcNAc,-0.098
same,glycan array binding signal (z-score),[24],-0.069
same,glycan array binding signal (z-score),[25],-0.068
same,glycan array binding signal (z-score),[26],-0.097
same,glycan array binding signal (z-score),[27],-0.219
same,glycan array binding signal (z-score),[28],-0.08
same,glycan array binding signal (z-score),[29],-0.138
same,glycan array binding signal (z-score),[30],-0.065
same,glycan array binding signal (z-score),[31],-0.082
same,glycan array binding signal (z-score),[32],1.75
same,glycan array binding signal (z-score),[33],13.5
same,glycan array binding signal (z-score),[34],-0.044
same,glycan array binding signal (z-score),[35],0.807
same,glycan array binding signal (z-score),Neu5Gc(a2-3)Gal(b1-4)Glc,-0.214
same,glycan array binding signal (z-score),[36],0.714
